What was measured:
[1] = test system: Human papillomavirus type 1a protein E7 (residues 44-93); experiment: HPV1a E7 fragment binders on microarrays, primary screen, biochemical, small-molecule microarray, residues 44-93, 635 nm fluorescence (AID 1108); details: small-molecule microarray binding, fluorescence 635 nm; higher = more signal;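 further: E7 fragment applied at 1 µg/mL in TBST for 1 h at 4 C; score combines spot fluorescence with its signal to noise ratio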
[2] = modulators of HCV replicon luciferase signal, primary screen, HCV replication inhibitor project, Huh7 cells, luciferase reporter (AID 1109); details: 48 h, higher = more signal;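 further: huh7 hepatoma cells harbouring a luciferase neomycin HCV replicon reporter; luciferase luminescence as measure of HCV replicon replication; test concentration not given here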
[3] = molecular target: Left-right determination factor 2 (Homo sapiens) (UniProt O00292); experiment: LEFTY2 binders on small-molecule microarrays, primary screen, biochemical, small-molecule microarray, 635 nm fluorescence scan (AID 1110); details: LEFTY2 binding, higher = more signal
Left-right determination factor 2 (Homo sapiens), sequence (O00292 whole entry, looked up): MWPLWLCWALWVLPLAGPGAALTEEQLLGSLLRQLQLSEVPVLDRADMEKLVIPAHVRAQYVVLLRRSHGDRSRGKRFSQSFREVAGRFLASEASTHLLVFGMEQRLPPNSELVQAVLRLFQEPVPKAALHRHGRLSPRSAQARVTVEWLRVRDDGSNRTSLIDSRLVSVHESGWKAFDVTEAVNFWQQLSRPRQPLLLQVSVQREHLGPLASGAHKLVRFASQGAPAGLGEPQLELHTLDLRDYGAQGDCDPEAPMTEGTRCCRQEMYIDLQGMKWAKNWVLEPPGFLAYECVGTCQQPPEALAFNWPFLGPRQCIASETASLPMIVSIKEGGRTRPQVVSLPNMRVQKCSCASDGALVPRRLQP

[4] = molecular target: Calmodulin-1 (Homo sapiens) (UniProt P0DP23); experiment: CALM1 binders on microarrays, EGTA buffer, profiling panel, biochemical, small-molecule microarray, Cy5-labelled CALM1 (AID 1111); details: Cy5-CALM1 binding fluorescence, higher = more signal;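 further: labelled calmodulin applied in Tris saline Tween buffer holding calcium plus EGTA and DTT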
[5] = molecular target: Calmodulin-1 (Homo sapiens) (UniProt P0DP23); experiment: calcium-bound CALM1 binders on microarrays, profiling panel, artefact control for SMM control-protein annotation, biochemical, small-molecule microarray, Cy5-labelled CALM1, plus calcium (AID 1112); details: Cy5-CALM1 binding fluorescence, higher = more signal;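 further: score merges spot fluorescence with signal to noise from triplicate slides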
[6] = small-molecule microarray binders of probe aWnt5a, primary screen, biochemical, biotinylated probe, 635/667 nm fluorescence (AID 1113); details: higher = more signal;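 further: score merges 667 nm fluorescence intensity with signal-to-noise per printed feature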
[7] = small-molecule microarray binders of probe aShh, primary screen, biochemical, biotinylated probe, 635/667 nm fluorescence (AID 1114); details: higher = more signal;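 further: probe is biotin-labelled aShh protein from a stem cell growth factor screen; measures binding of labelled protein to compounds printed on the slide; score merges feature fluorescence at 667 nm with signal-to-noise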
[8] = small-molecule microarray binders of probe aNog, primary screen, biochemical, biotinylated probe, 635/667 nm fluorescence (AID 1115); details: higher = more signal;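 further: probe is biotinylated aNog protein used at 0.15 µg/mL for 1 h at 4 C; z-score combines 667 nm fluorescence of each spot with its signal to noise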
[9] = molecular target: Torsin-1A-interacting protein 1 (Homo sapiens) (UniProt Q5JTV8); experiment: LAP1 binders from COS7 cell lysate, primary screen, small-molecule microarray, 635/667 nm fluorescence (AID 1116); details: COS7-hLAP1 lysate binding, 635 nm fluorescence, higher = more signal
Torsin-1A-interacting protein 1 (Homo sapiens), sequence (Q5JTV8 whole entry, looked up): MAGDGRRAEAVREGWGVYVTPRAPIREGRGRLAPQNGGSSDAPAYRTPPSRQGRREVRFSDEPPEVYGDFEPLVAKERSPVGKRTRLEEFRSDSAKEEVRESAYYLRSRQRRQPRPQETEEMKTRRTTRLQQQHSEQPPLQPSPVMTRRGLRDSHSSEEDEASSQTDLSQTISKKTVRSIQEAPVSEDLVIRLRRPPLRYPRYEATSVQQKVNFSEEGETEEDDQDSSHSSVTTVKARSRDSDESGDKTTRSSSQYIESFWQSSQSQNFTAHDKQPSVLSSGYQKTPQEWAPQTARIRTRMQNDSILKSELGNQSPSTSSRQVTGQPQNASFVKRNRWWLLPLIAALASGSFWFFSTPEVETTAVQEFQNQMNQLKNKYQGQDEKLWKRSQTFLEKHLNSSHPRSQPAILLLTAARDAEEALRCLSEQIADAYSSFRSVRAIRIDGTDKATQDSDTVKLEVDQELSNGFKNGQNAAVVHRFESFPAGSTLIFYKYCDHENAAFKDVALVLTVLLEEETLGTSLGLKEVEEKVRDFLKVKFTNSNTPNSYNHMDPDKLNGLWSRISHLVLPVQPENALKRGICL

[10] = molecular target: Alpha-bungarotoxin (Bungarus multicinctus) (UniProt P60615); experiment: alpha-bungarotoxin binders on microarray, profiling panel, artefact control for SMM control protein annotation, biochemical, small-molecule microarray, Alexa647 label, 635/667 nm fluorescence (AID 1117); details: alpha-BTX-A647 binding fluorescence, higher = more signal
Alpha-bungarotoxin (Bungarus multicinctus), sequence (P60615 whole entry, looked up): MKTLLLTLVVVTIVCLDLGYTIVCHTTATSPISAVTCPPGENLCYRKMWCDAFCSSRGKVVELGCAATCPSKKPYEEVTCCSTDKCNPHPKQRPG

SMILES | composite z-score [1] | z-score [2] | composite z-score [3] | composite z-score [4] | composite z-score [5] | composite z-score [6] | composite z-score [7] | composite z-score [8] | composite z-score [9] | composite z-score [10]
CCCNC(=O)[C@@]1(c2ccc([N+](=O)[O-])cc2)CC(=O)N(C2CCCCC2)[C@@H]1c1ccc(CO)cc1I | 0.198 | -2.64 | -0.101 | 0.647 | 0.587 | 0.108 | 0.166 | 1.44 | 1.33 | 1.6
C=C(CCCC)/C(=C/C[C@@H](OC(C)=O)c1ccc(CO)o1)c1cc(C(=O)OC)ccc1OC | 1.45 | -1.79 | 0.26 | 0.723 | 0.0443 | -0.0758 | -0.232 | 0.141 | 0.886 | 1.28
COCCOC(=O)N1C(=O)[C@@]2(c3cc(C#CCNC(N)=O)ccc31)[C@H](C(=O)N1CCCCCCC1)[C@H]1C(=O)O[C@H](c3ccccc3)[C@H](c3ccccc3)N1[C@@H]2c1ccc(O)cc1 | 0.964 | -1.07 | 0.212 | 0.356 | -0.947 | -0.164 | -0.214 | -0.456 | 0.546 | 0.863
C=CCC(OC(C)=O)[C@@H]1[C@@H](N(Cc2cc3ccccc3o2)C(=O)c2ccc(C)cc2)c2cc(OCCCO)ccc2N1C(=O)Cc1ccc2ccccc2c1 (stereo not given in full) | -0.494 | -0.185 | 0.081 | -0.0956 | -0.147 | 0.103 | -0.13 | -0.322 | 0.102 | -0.319
CN1C(=O)C2C=CC(C(O)C3CCCCC3)N(N3CCCCC3)C2C1=O (stereo not given) | 1.47 | -0.306 | 0.194 | 0.407 | -0.331 | 0.164 | 0.109 | 1.31 | 1.4 | 1.66
Cc1ccc(S[C@]2(C(=O)NC3CC3)CC(=O)N(Cc3ccccc3Cl)[C@@H]2c2ccc(CO)cc2I)cc1 | 1.45 | -1.57 | -0.355 | 0.156 | -0.274 | 0.109 | 0.0062 | -0.429 | 0.769 | 0.939
CC(C)N1CC=CC23O[C@@H]4C=CCCOC(=O)C4[C@H]2C(=O)N(CCO)[C@@H]3C1=O (stereo not given in full) | -0.478 | 0.516 | -0.289 | -0.343 | -0.348 | -0.224 | -0.282 | -0.0852 | -0.494 | -0.048
COC(=O)[C@@]1(Cc2ccc(F)cc2)[C@H]2c3cc(C(=O)N4CCCC4)n(CCc4c[nH]c5ccc(OC)cc45)c3C[C@H]2CN1C(=O)c1ccccc1 | 1.4 | -2.22 | 0.474 | 1.92 | 0.878 | 1.19 | 1.17 | 2.98 | 0.781 | 1.23
C=CCOC(=O)[C@@H]1[C@H]2C(=O)O[C@H](c3ccccc3)[C@H](c3ccccc3)N2[C@H](c2ccc(OCCOC(=O)[C@H]3C[C@H]4C(=O)N[C@@H](CCCC[N+](C)(C)C)C(=O)N4[C@H]3c3ccc(O)cc3)cc2)[C@@]12C(=O)Nc1ccc(I)cc12 | 0.505 | -0.908 | 1.05 | 1.64 | -0.116 | 0.0101 | 0.147 | -0.0927 | 1.49 | 1.89
CC(C)(C)OC(=O)CC[C@]1(C(=O)NCCN2CCOCC2)N=C(c2ccc(OCCCO)cc2)O[C@H]1c1ccccc1N=[N+]=[N-] | 0.775 | 1.08 | 0.245 | 1.3 | 0.374 | 0.0229 | 0.0214 | 1.73 | 1.7 | 1.04
C=C(CCCC)C(=O)CC[C@@H](OC(=O)c1cccnc1)c1ccccc1OCCO | -0.266 | -3.05 | -0.0055 | -1.11 | -1.07 | -0.091 | -0.138 | -0.117 | 0.684 | 0.583
CC=CC(O)C1C=CC2C(=O)N(c3ccccc3)C(=O)C2N1Nc1ccccc1 (stereo not given) | 1.19 | 0.527 | 0.215 | 0.667 | 0.362 | 0.136 | 0.304 | 1.16 | 1.1 | 1.89
CC(C)OC(=O)CC(=O)CC(O)c1cccc(C#N)c1 (stereo not given) | 1.32 | -0.664 | -0.0472 | 0.552 | 0.252 | -0.0944 | -0.16 | -0.0956 | 1.39 | 0.684
CCCCN1CC=CC23O[C@@H]4C=CCOC(=O)[C@@H]4[C@H]2C(=O)N(C(C)CO)[C@@H]3C1=O (stereo not given in full) | -1.31 | -0.748 | -1.29 | -0.397 | 0.5 | -0.169 | -0.209 | 0.26 | -0.194 | -0.714
O=C(O)[C@H]1C[C@H]2C(=O)N3CCC[C@H]3C(=O)N2[C@H]1c1cccc(OCCO)c1 | 1.1 | 1.55 | 0.266 | 0.0384 | 0.286 | -0.0944 | -0.167 | 0.0951 | 0.83 | 1.67
CN1C(=O)[C@@]2(CCS(=O)(=O)c3ccccc3)N=C(c3ccc(OCCCO)cc3)O[C@H]2c2ccccc21 | 1.48 | -1.55 | -0.0486 | 2.46 | -0.865 | -0.176 | -0.367 | -0.321 | 1.72 | 1.32
CCOC(=O)C1=CC[C@@H](c2ccc([N+](=O)[O-])cc2)N(S(=O)(=O)c2ccc(C)cc2)[C@H]1c1ccccc1 | 1.4 | -1.55 | 0.995 | 0.455 | 0.423 | 0.0324 | -0.0769 | 0.506 | 0.378 | 0.962
CCOC(=O)C[C@H]1[C@H](OC(=O)Cc2ccc3c(c2)OCO3)[C@@H](NC(=O)Cc2ccc(OC)cc2)c2cc(OCCCO)ccc2N1C(=O)c1ccccc1 | 0.142 | -1.72 | 0.609 | 0.0314 | -0.551 | -0.154 | 0.233 | 0.588 | 0.569 | 0.997
COc1ccccc1CN1C(=O)c2ccccc2[C@@H](C(=O)NC(C)C)[C@@H]1c1ccc(CO)cc1 | 0.636 | -0.861 | 0.4 | 0.301 | -0.508 | 0.236 | 0.14 | -0.637 | 0.902 | 1.06
C=C[C@@H](C)[C@H](OC(=O)Nc1ccc(SC)cc1)c1ccc(OCCO)cc1 | -0.868 | 2.09 | -1.03 | -0.163 | 0.649 | 0.0423 | -0.206 | 1.41 | -0.111 | 0.0265
COCCCNC(=O)[C@]1(Cc2ccccc2N=[N+]=[N-])N=C(c2ccc(OCCCO)cc2)O[C@@H]1c1ccccc1N=[N+]=[N-] | 1.43 | -3.31 | -0.282 | 1.72 | 0.785 | 0.14 | 0.0556 | -0.312 | -0.0819 | 0.955
